Results filed as inconclusive are left out. Activity calls are given as the source filed them. Calls come from the whole dose curve; as a rule, active = well fitted inhibition curve with a large enough effect; inconclusive = small, poorly fitted or top-dose-only effect; inactive = flat fitted curve, though single readings scatter.
Tests used:
Test in all cases: qHTS profiling for inhibitors of Plasmodium falciparum proliferation (AID 504749); note: nearly all actives have a fitted effect of over 60% in size
Settings in all cases: P. falciparum in erythrocytes, SYBR Green DNA, 72 h; series mostly up to 28.7 µM
CP291 = tested on: CP291
In short: (§1)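 Quantitative HTS: compounds pinned into medium, infected erythrocytes added (0.3% parasitemia, 2.5% hematocrit), 72 h culture at 37 C under 5% CO2. Saponin/Triton lysis with SYBR Green I, overnight RT, then fluorescence read.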

CP305 = tested on: CP305
In short: as §1

CP315 = tested on: CP315
In short: as §1

CP325 = tested on: CP325
In short: as §1

CP329 = tested on: CP329
In short: as §1

DFO2036 = tested on: DFO2036
In short: as §1

DIV30 = tested on: DIV30
In short: as §1

ECU = tested on: ECU
In short: as §1

FAB9 = tested on: FAB9
In short: as §1

HB3 = tested on: HB3
In short: as §1

JCK = tested on: JCK
In short: as §1

N140 = tested on: N140
In short: as §1

CP297 = tested on: CP297
In short: as §1

DIV14 = tested on: DIV14
In short: as §1

DIV17 = tested on: DIV17
In short: as §1

GB4 = tested on: GB4
In short: as §1

ICS = tested on: ICS
In short: as §1

Dd2 = tested on: Dd2
In short: as §1

P93_24 = tested on: P93_24
In short: as §1

CP335 = tested on: CP335
In short: as §1

Measured: Potency
Potency is the fitted concentration of half-maximal effect.

CCOC(CN1CCN(CC(C)C(=O)c2ccccc2)CC1)c1ccccc1 (stereo not drawn)
not listed: CP297 | DIV14 | DIV17 | GB4 | ICS | Dd2 | P93_24 | CP335
inactive: all other assays above

CNCCC(Oc1ccc(C(F)(F)F)cc1)c1ccccc1 (stereo not drawn)
inactive: CP297 | CP315 | CP329 | DFO2036 | FAB9 | HB3
active: DIV14 3.01 µM | DIV17 6.75 µM | DIV30 6.75 µM | GB4 13.5 µM | ICS 7.94 µM

NC(=O)N/N=C/c1ccc([N+](=O)[O-])o1
inactive: CP315 | CP329 | FAB9 | JCK
active: Dd2 10 µM | GB4 13.5 µM | HB3 11.2 µM | ICS 11.2 µM | N140 11.2 µM | P93_24 8.91 µM

CN1CCC[C@@H]1Cc1c[nH]c2ccc(CCS(=O)(=O)c3ccccc3)cc12
active: DIV14 9.53 µM | DIV17 7.57 µM | Dd2 12.6 µM | ICS 7.08 µM
inactive: CP305 | CP315 | CP329 | DFO2036 | FAB9 | HB3 | JCK

CSc1ccc2c(c1)C(N1CCN(C)CC1)Cc1ccccc1S2 (stereo not drawn)
active: DIV14 10.7 µM | DIV17 15.1 µM | GB4 13.5 µM | ICS 8.91 µM | P93_24 11.2 µM
inactive: CP315 | FAB9 | HB3 | JCK

OCCN1CCN(CCCN2c3ccccc3Sc3ccc(Cl)cc32)CC1
inactive: DIV30
active: CP335 2.56 µM | DIV14 5.73 µM | DIV17 5.1 µM | Dd2 3.55 µM | ECU 3.16 µM | GB4 4.55 µM | ICS 3.98 µM | N140 3.55 µM | P93_24 2.24 µM

Cn1c(=O)c2c(ncn2CC2OCCO2)n(C)c1=O
not listed: CP297
inactive: all other assays above

Oc1ccc(C(O)CNCCCCCCNCC(O)c2ccc(O)c(O)c2)cc1O (stereo not drawn)
inactive: DFO2036 | FAB9
active: CP335 9.53 µM | DIV14 10.7 µM | DIV17 15.1 µM | Dd2 10 µM | GB4 13.5 µM | ICS 6.31 µM | P93_24 10 µM

CN(C)CCCN1c2ccccc2Sc2ccc(Cl)cc21
inactive: CP315 | DFO2036 | FAB9 | HB3
active: CP335 13.5 µM | DIV14 3.01 µM | DIV17 4.78 µM | DIV30 9.53 µM | GB4 8.49 µM | ICS 4.47 µM

CCCCN1CCCC[C@H]1C(=O)Nc1c(C)cccc1C
not listed: CP291 | GB4 | CP335
inactive: all other assays above

Reference: PubChem BioAssay (NCATS)
